Results filed as inconclusive are left out. Entries that show only a call come without a potency. Calls of active or inactive are those of the source. The call rests on the fitted dose curve; in most records, active means well fitted cell-killing curve with a large enough effect in the repeat runs; inconclusive means weak or mixed curves, or effect the other way; inactive means flat fitted curve, though single readings scatter.
Assay: cAMP Responsive Elements (CRE) small molecule antagonists, cell-based qHTS assay: qHTS cell viability counter screen (AID 2060913); further: nearly all actives have a fitted effect of over 40% in size
Conditions: CRE-bla HEK293T viability, CellTiter-Glo luminescence, 5 h; series mostly up to 92.4 µM
Method in brief: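 CRE-bla HEK293T cells (2,000/well, 18 h) given compound plus NKH477 0.25 uM final for 3 h at 37C; viability counter-screen by CellTiter-Glo luminescence in same wells after 30 min.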
For `Oc1ccccc1F`, the Potency was “inactive”.
For `C/C=C1\[C@H]2C=C(C)C[C@]1(N)c1ccc(=O)[nH]c1C2`, the Potency was “inactive”.
With `Cn1cccc1` the Potency was “inactive”.
For `Brc1ccc(-c2ccccc2)cc1`, the Potency was “inactive”.
In the case of `C/C=C/C(=O)CCCC`, the Potency is reported as “inactive”.
In the case of `Cc1cc(-c2ccccc2)nnc1NCCN1CCOCC1`, the Potency is reported as “inactive”.
For `CCOC(=O)COc1cc(-n2ncc(C(F)(F)F)c(C)c2=O)c(F)cc1Cl`, the Potency was “inactive”.
With `Cc1cc(C(=O)O)ccc1[N+](=O)[O-]` the Potency was “inactive”.
In the case of `CC(C)(C)NC(N)=O`, the Potency is reported as “inactive”.
With `CC12CCCC=C1C(=O)OC2=O` (stereo not given) the Potency was “inactive”.
For `Cc1ccc(C)c(C)c1`, the Potency was “inactive”.
With `O=Cc1c(Cl)cccc1Cl` the Potency was “inactive”.
In the case of `CCCCCCCCOc1ccccc1C(=O)Nc1ccc(C(=O)OCC[N+](C)(CC)CC)cc1`, the Potency is reported as “inactive”.
In the case of `O=S(=O)(O)c1ccccc1O`, the Potency is reported as “inactive”.
With `C=CC(=O)OCC[N+](C)(C)C` the Potency was “inactive”.
For `O=CN1CCOCC1`, the Potency was “inactive”.
With `CC(=O)Nc1c(I)c(NC(C)=O)c(I)c(C(=O)O)c1I` the Potency was “inactive”.
For `COc1ccc(C(Cl)=C(c2ccc(OC)cc2)c2ccc(OC)cc2)cc1`, the Potency was “inactive”.
With `CC(C)(C)c1n[nH]c(=S)n(N)c1=O` the Potency was “inactive”.
In the case of `CCCNC(C)C(=O)Nc1ccccc1C` (stereo not given), the Potency is reported as “inactive”.
For `CCCCC(CC)COCC1CO1` (stereo not given), the Potency was “inactive”.
With `COC(C)CCO` (stereo not given) the Potency was “inactive”.
With `C=COCCOCCOC=C` the Potency was “inactive”.
In the case of `COc1ccccc1OCCNCC(O)COc1cccc2[nH]c3ccccc3c12` (stereo not given), the Potency is reported as “inactive”.
For `CO[Si](CCCNCCNCCN)(OC)OC`, the Potency was “inactive”.
In the case of `C[C@]12C[C@H](O)[C@H]3[C@@H](CCC4=CC(=O)CC[C@@]43C)[C@@H]1CC[C@@H]2C(=O)CO`, the Potency is reported as “inactive”.
In the case of `CC(C)(c1ccccc1)c1ccccc1`, the Potency is reported as “inactive”.
With `CO[Si](C)(OC)c1ccccc1` the Potency was “inactive”.
With `CCCCOC(=O)[C@@H](C)Oc1ccc(Oc2ccc(C(F)(F)F)cn2)cc1` the Potency was “inactive”.
In the case of `c1cc(N(CC2CO2)CC2CO2)ccc1Cc1ccc(N(CC2CO2)CC2CO2)cc1` (stereo not given), the Potency is reported as “inactive”.
With `CC(=O)N1CCN(c2ccc(O)cc2)CC1` the Potency was “inactive”.
In the case of `O=C(CCCl)NCCc1ccccc1`, the Potency is reported as “inactive”.
For `NC(=O)Nc1ccc(Cl)c(Cl)c1`, the Potency was “inactive”.
In the case of `Oc1ccc2cc(SSc3ccc4cc(O)ccc4c3)ccc2c1`, the Potency is reported as “inactive”.
In the case of `CC1CCc2cc(F)cc3c(=O)c(C(=O)O)cn1c23` (stereo not given), the Potency is reported as “inactive”.
In the case of `CC(=O)SCC(CC(=O)c1ccc(C)cc1)C(=O)O` (stereo not given), the Potency is reported as “inactive”.
For `CC(CC(=O)O)CC(C)(C)C` (stereo not given), the Potency was “inactive”.
For `COC(=O)/C=C/C(C)=C\C=C\C(C)=C\C=C\C=C(C)\C=C\C=C(C)\C=C\C(=O)O`, the Potency was “inactive”.
With `O=C(NN1CCCC1)NS(=O)(=O)c1ccc(Cl)cc1` the Potency was “inactive”.
For `CCCCCCCCCCCC(=O)OC`, the Potency was “inactive”.

Assay: cAMP Responsive Elements (CRE) small molecule agonists, cell-based qHTS assay: qHTS cell viability counter screen (AID 2060914);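 further: viability read after 3 h of compound exposure; nearly all actives have a fitted effect of over 50% in size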
Conditions: CRE-bla HEK293T viability, CellTiter-Glo luminescence, 5 h; series mostly up to 92.4 µM
Method in brief: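 CRE-bla HEK 293T cells, plated 18 h at 37 °C, were exposed to compounds for 3 h at 37 °C/5% CO2. Viability was then measured in the same wells by CellTiter-Glo luminescence after 30 min at room temperature.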
With `Oc1ccccc1F` the Potency was “inactive”.
In the case of `C/C=C1\[C@H]2C=C(C)C[C@]1(N)c1ccc(=O)[nH]c1C2`, the Potency is reported as “inactive”.
For `Cn1cccc1`, the Potency was “inactive”.
In the case of `Brc1ccc(-c2ccccc2)cc1`, the Potency is reported as “inactive”.
For `C/C=C/C(=O)CCCC`, the Potency was “inactive”.
For `Cc1cc(-c2ccccc2)nnc1NCCN1CCOCC1`, the Potency was “inactive”.
With `CCOC(=O)COc1cc(-n2ncc(C(F)(F)F)c(C)c2=O)c(F)cc1Cl` the Potency was “inactive”.
In the case of `Cc1cc(C(=O)O)ccc1[N+](=O)[O-]`, the Potency is reported as “inactive”.
With `CC(C)(C)NC(N)=O` the Potency was “inactive”.
For `CC12CCCC=C1C(=O)OC2=O` (stereo not given), the Potency was “inactive”.
In the case of `Cc1ccc(C)c(C)c1`, the Potency is reported as “inactive”.
With `O=Cc1c(Cl)cccc1Cl` the Potency was “inactive”.
In the case of `CCCCCCCCOc1ccccc1C(=O)Nc1ccc(C(=O)OCC[N+](C)(CC)CC)cc1`, the Potency is reported as “inactive”.
In the case of `O=S(=O)(O)c1ccccc1O`, the Potency is reported as “inactive”.
For `C=CC(=O)OCC[N+](C)(C)C`, the Potency was “inactive”.
With `O=CN1CCOCC1` the Potency was “inactive”.
With `CC(=O)Nc1c(I)c(NC(C)=O)c(I)c(C(=O)O)c1I` the Potency was “inactive”.
In the case of `COc1ccc(C(Cl)=C(c2ccc(OC)cc2)c2ccc(OC)cc2)cc1`, the Potency is reported as “inactive”.
In the case of `CC(C)(C)c1n[nH]c(=S)n(N)c1=O`, the Potency is reported as “inactive”.
With `CCCNC(C)C(=O)Nc1ccccc1C` (stereo not given) the Potency was “inactive”.
With `CCCCC(CC)COCC1CO1` (stereo not given) the Potency was “inactive”.
With `COC(C)CCO` (stereo not given) the Potency was “inactive”.
With `C=COCCOCCOC=C` the Potency was “inactive”.
For `COc1ccccc1OCCNCC(O)COc1cccc2[nH]c3ccccc3c12` (stereo not given), the Potency was “inactive”.
For `CO[Si](CCCNCCNCCN)(OC)OC`, the Potency was “inactive”.
In the case of `C[C@]12C[C@H](O)[C@H]3[C@@H](CCC4=CC(=O)CC[C@@]43C)[C@@H]1CC[C@@H]2C(=O)CO`, the Potency is reported as “inactive”.
With `CC(C)(c1ccccc1)c1ccccc1` the Potency was “inactive”.
For `CO[Si](C)(OC)c1ccccc1`, the Potency was “inactive”.
With `CCCCOC(=O)[C@@H](C)Oc1ccc(Oc2ccc(C(F)(F)F)cn2)cc1` the Potency was “inactive”.
In the case of `c1cc(N(CC2CO2)CC2CO2)ccc1Cc1ccc(N(CC2CO2)CC2CO2)cc1` (stereo not given), the Potency is reported as “inactive”.
With `CC(=O)N1CCN(c2ccc(O)cc2)CC1` the Potency was “inactive”.
In the case of `O=C(CCCl)NCCc1ccccc1`, the Potency is reported as “inactive”.
In the case of `NC(=O)Nc1ccc(Cl)c(Cl)c1`, the Potency is reported as “inactive”.
In the case of `Oc1ccc2cc(SSc3ccc4cc(O)ccc4c3)ccc2c1`, the Potency is reported as “inactive”.
In the case of `CC1CCc2cc(F)cc3c(=O)c(C(=O)O)cn1c23` (stereo not given), the Potency is reported as “inactive”.
In the case of `CC(=O)SCC(CC(=O)c1ccc(C)cc1)C(=O)O` (stereo not given), the Potency is reported as “inactive”.
With `CC(CC(=O)O)CC(C)(C)C` (stereo not given) the Potency was “inactive”.
For `COC(=O)/C=C/C(C)=C\C=C\C(C)=C\C=C\C=C(C)\C=C\C=C(C)\C=C\C(=O)O`, the Potency was “inactive”.
With `O=C(NN1CCCC1)NS(=O)(=O)c1ccc(Cl)cc1` the Potency was “inactive”.
With `CCCCCCCCCCCC(=O)OC` the Potency was “inactive”.
